From PubChem BioAssay (NCATS) come the findings set out here.

Records with an inconclusive call do not appear. Activity calls are given as the source filed them. Calls come from the whole dose curve; as a rule, active = well fitted cell-killing curve with a large enough effect; inconclusive = small, poorly fitted or top-dose-only effect, or effect the other way; inactive = no such curve, though single readings can be large or run the other way.

Assay [1] is described as follows: Viability qHTS for spleen associated tyrosine kinase inhibitor (SYKi) naive MV4-11 cells (AID 1963823). Note: nearly all actives have a fitted effect of over 40% in size. As to conditions: MV4-11 AML viability, CellTiter-Glo luminescence, 72 h; series mostly up to 45 µM. Summed up: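 qHTS, SYK inhibitor-naive MV4-11; 500 cells/well; 72 hr compound exposure, 37 C; CellTiter-Glo added, 10 min RT; luminescence read.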
(In general: In qHTS, concentration-response curves come from the screen itself.)

A short description of assay [2]: Viability qHTS for spleen associated tyrosine kinase inhibitor (SYKi) drug resistant MV4-11 cells (AID 1963824). Note: nearly all actives have a fitted effect of over 35% in size. As to conditions: SYKi-resistant MV4-11 viability, CellTiter-Glo, 72 h; series mostly up to 45 µM. The essentials:
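SYK inhibitor-resistant MV4-11 AML cells, 500 per well, added to predispensed compounds and incubated 72 hr at 37 C, 5% CO2. Viability measured by CellTiter-Glo luminescence after 10 min at room temperature.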
Potency is the fitted concentration of half-maximal effect.

As for `CC1(C)COC(=O)[C@@H]1O[C@@H]1O[C@H](CO)[C@@H](O)[C@H](O)[C@H]1O`, the Potency entry in assay [1] and in assay [2] was “inactive” in each case.
On to `C[C@@]1(C(=O)O)CCC[C@@]2(C)C3=CC[C@H]4C[C@@]3(CC[C@H]12)CC4(O)CO` (some centres undefined), for which the Potency entry in assay [1] and in assay [2] was “inactive” each time.
`CC1COC(Nc2ccc3ncnc(Nc4ccc(OCc5nccs5)c(Cl)c4)c3c2)=N1` (centres undefined): the Potency in assay [1] and in assay [2] was 9.2 µM (active) throughout.
`C=C1C(=O)OC[C@H]2C(C(=O)O)=CC3CC(C)(C)C[C@@]132` (some centres undefined): the Potency result in assay [1] is “inactive”. Further, the Potency in assay [2] is 14.6 µM (active).
For the molecule `CC(/C=C/C=C(\C)C(=O)O[C@@H]1O[C@H](CO[C@@H]2O[C@H](CO)[C@@H](O)[C@H](O)[C@H]2O)[C@@H](O)[C@H](O)[C@H]1O)=C\C=C\C=C(C)\C=C\C=C(/C)C(=O)O[C@@H]1C[C@](O)(C(=O)O)C[C@@H](O)[C@H]1OC(=O)/C=C/c1ccc(O)c(O)c1`, in assay [1], the viability (% of control) was 78.4% [at 9.25 µM] (inactive). Besides, in assay [2], the viability, % of control was 91.1% [at 9.25 µM] (inactive).
`C[C@@H]1[C@H]2[C@H](O[C@@H]3O[C@H](CO)[C@@H](O)[C@H](O)[C@H]3O)OC=C(C(=O)O)[C@H]2C[C@@H]1OC(=O)/C=C/c1ccc(O)cc1`: the Potency result in assay [1] and in assay [2] was “inactive” each time.
`C[C@@H]1O[C@@H](O[C@H]2[C@H](O)[C@@H](O[C@@H]3O[C@H](CO)[C@@H](O)[C@H](O[C@@H]4O[C@H](CO)[C@@H](O)[C@H](O)[C@H]4O)[C@H]3O)[C@H](O[C@H]3CC[C@@]4(C)C(=CC[C@@H]5C4CC[C@@]4(C)C5C[C@@H]5OC6(CC[C@@](C)(CO[C@@H]7O[C@H](CO)[C@@H](O)[C@H](O)[C@H]7O)O6)[C@@H](C)[C@@H]54)C3)O[C@@H]2CO)[C@H](O)[C@H](O)[C@H]1OC1OC(CO)C(O)C(O)C1O` (some centres undefined): the viability (% of control) in assay [1] was 77.4% [at 9.25 µM] (inactive). Besides, the viability, % of control in assay [2] was 109% [at 9.25 µM] (inactive).
